From the supplement of paper PMC12067093, “Discovery and optimisation of a covalent ligand for TRIM25 and its application to targeted protein ubiquitination” (Chemical Science, 2025) come the findings set out here.

Compound in the experiment: CC1Cc2ccccc2N1C(=O)C1CCCN(C1)C(=O)CCl (mixture of isomers) [TRIM25 ligand 11 (diastereomer mixture)]
In words: probe-labelled cysteine peptide fold change vs DMSO (competition) (log2 fold change); higher = less target engagement (more negative = stronger competition). Conditions: THP-1, incubation time: 4 h.

The full data set covers some 21,000 targets. This sample favours those with the largest changes.
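Also: competitive chemoproteomic profiling in live THP-1 cells with an iodoacetamide desthiobiotin (IA-DTB) probe, comparing probe-labelled peptide intensities in compound-treated cells against DMSO-treated controls.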

UniProt Q86UT6, sequence (Q86UT6 whole entry, looked up): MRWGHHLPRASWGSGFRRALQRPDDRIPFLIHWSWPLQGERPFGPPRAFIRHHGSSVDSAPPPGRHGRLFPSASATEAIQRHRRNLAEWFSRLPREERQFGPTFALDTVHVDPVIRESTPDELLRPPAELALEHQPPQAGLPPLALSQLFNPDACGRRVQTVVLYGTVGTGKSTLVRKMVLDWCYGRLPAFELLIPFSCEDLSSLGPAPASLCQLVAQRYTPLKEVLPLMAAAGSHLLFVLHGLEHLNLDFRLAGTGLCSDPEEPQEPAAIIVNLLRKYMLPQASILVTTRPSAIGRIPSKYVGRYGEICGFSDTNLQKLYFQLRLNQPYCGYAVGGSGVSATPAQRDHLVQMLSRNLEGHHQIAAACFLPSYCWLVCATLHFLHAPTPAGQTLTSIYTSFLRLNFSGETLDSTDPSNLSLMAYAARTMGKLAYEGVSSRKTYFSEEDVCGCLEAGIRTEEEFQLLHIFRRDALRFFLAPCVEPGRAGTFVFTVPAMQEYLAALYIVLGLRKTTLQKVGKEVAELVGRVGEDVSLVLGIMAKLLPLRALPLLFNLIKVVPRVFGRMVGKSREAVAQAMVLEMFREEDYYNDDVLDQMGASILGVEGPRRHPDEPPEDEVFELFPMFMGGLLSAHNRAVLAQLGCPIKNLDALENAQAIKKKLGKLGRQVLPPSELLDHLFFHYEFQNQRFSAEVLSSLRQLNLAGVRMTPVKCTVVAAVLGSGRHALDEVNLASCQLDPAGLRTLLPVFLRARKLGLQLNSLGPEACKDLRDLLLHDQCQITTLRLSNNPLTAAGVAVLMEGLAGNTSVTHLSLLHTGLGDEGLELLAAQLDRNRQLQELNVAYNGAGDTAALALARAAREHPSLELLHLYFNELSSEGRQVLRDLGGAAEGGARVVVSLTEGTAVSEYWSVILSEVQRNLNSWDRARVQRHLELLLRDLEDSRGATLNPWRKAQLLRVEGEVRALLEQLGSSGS
UniProt P07237, sequence (P07237 whole entry, looked up): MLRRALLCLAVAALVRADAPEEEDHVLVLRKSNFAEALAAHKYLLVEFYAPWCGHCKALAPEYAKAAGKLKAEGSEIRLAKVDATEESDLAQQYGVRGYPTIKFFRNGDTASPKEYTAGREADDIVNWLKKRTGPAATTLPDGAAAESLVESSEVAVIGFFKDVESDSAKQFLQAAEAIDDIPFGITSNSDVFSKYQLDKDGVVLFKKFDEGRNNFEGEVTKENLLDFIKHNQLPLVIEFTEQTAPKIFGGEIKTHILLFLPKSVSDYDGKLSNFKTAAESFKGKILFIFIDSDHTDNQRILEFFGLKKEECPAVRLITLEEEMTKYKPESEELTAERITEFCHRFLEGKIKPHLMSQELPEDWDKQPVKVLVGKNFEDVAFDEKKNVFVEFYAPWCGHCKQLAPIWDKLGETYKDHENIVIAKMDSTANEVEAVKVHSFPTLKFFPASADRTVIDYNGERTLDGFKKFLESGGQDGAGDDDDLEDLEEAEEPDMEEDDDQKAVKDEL
UniProt Q56VL3, sequence (Q56VL3 whole entry, looked up): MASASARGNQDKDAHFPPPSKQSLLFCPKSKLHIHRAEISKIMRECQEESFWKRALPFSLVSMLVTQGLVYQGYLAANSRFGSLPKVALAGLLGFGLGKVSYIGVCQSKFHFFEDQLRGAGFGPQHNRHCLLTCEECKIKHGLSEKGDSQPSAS
UniProt P52948, sequence (P52948 whole entry, looked up): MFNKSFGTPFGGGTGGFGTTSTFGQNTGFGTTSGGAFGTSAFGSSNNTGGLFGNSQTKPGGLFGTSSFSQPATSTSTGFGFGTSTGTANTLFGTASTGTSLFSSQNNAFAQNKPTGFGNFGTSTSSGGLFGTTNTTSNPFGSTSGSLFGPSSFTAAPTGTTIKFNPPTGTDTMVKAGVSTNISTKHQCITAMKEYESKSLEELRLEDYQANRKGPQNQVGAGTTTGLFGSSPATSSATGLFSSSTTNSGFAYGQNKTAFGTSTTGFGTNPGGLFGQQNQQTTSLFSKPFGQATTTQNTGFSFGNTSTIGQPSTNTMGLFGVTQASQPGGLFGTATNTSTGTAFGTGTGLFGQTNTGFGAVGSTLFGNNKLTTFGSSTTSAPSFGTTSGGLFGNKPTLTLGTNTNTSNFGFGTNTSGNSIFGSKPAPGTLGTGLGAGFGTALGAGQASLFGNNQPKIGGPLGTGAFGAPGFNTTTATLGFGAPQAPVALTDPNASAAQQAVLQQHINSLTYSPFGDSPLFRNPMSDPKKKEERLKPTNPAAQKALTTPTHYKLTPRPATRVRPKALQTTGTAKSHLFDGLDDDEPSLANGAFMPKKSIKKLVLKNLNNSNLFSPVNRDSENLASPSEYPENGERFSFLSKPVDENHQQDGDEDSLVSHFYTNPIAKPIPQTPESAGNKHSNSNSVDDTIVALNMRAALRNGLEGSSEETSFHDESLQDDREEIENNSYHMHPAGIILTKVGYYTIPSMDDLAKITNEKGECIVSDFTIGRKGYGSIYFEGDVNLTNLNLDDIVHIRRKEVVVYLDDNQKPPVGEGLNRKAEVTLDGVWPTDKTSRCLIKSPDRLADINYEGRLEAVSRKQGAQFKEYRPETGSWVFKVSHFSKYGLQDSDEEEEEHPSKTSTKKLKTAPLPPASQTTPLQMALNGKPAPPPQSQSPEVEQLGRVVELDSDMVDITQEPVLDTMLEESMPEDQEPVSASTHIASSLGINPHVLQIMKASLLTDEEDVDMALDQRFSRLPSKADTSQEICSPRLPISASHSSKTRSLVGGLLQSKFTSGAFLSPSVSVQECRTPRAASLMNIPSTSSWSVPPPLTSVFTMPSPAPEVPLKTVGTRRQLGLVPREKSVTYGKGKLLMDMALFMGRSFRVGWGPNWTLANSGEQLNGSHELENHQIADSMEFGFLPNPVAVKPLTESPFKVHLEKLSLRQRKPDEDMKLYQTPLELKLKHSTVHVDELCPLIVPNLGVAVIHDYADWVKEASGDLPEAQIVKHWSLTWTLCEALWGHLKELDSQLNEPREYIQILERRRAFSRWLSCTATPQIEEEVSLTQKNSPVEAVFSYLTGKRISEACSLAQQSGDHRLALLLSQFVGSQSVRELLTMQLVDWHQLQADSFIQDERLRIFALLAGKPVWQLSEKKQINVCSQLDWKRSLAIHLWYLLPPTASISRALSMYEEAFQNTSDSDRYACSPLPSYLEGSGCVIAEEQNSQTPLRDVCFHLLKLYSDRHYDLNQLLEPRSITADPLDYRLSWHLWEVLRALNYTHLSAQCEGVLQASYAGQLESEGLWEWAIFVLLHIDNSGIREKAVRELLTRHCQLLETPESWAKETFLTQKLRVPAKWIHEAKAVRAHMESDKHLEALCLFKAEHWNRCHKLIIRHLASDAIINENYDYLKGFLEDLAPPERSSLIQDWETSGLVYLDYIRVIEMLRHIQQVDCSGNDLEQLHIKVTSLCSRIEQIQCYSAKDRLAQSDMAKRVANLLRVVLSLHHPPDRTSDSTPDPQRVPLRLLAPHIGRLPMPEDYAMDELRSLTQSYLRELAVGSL
UniProt Q96P11, sequence (Q96P11 whole entry, looked up): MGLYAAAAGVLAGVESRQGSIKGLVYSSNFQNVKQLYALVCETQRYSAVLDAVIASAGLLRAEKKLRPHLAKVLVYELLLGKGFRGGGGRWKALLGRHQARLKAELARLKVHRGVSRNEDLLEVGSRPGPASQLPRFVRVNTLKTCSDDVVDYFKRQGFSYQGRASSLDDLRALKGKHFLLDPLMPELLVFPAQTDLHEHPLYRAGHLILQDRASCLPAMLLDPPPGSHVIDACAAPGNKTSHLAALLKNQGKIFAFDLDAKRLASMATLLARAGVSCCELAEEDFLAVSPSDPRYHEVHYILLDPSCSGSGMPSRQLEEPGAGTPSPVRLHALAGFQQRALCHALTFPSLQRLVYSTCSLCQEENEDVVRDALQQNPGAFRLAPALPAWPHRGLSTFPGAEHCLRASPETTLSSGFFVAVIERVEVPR
UniProt P68402, sequence (P68402 whole entry, looked up): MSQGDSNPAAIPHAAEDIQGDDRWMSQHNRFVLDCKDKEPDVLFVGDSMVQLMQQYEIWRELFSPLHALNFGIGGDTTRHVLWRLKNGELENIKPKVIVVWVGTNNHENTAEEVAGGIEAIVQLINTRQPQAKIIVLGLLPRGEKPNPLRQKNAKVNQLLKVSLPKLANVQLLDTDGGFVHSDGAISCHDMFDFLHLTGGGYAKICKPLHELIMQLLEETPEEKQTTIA
UniProt Q9NVZ3, sequence (Q9NVZ3 whole entry): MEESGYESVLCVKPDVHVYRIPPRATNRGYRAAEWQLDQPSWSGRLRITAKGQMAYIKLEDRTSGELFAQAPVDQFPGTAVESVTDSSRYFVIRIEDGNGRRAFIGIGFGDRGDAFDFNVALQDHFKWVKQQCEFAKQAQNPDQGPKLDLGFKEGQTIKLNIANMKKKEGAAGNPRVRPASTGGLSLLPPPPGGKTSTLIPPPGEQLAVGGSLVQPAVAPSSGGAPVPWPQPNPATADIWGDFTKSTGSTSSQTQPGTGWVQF
UniProt P12004, sequence (P12004 whole entry, looked up): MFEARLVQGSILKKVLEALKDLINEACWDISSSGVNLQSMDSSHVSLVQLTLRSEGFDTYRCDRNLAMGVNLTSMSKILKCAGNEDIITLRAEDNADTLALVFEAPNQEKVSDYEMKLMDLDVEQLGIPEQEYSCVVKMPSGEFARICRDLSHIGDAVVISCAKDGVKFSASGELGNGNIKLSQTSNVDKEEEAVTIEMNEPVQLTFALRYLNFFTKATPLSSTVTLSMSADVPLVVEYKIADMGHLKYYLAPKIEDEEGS
UniProt Q86X76, sequence (Q86X76 whole entry, looked up): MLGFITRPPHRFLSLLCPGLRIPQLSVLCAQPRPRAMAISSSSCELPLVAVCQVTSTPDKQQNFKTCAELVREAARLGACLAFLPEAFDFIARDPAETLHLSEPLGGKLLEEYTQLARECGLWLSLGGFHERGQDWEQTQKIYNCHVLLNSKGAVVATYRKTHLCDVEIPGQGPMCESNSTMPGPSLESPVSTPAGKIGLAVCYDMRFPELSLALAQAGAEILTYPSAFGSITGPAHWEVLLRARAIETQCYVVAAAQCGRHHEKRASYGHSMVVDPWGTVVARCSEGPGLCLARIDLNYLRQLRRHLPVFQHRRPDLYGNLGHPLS

On to “NLRX1_Q86UT6_259_LAGTGLCSDPEEPQEPAAIIVNLLR (UniProt Q86UT6)”, for which the “probe-labelled cysteine peptide fold change” value (10 µM) was 0.274 and the “probe-labelled cysteine peptide fold change” value (50 µM) was -0.746.

On to “PADI2_Q9Y2J8_629_GLLEPLGLECTFIDDISAYHK (UniProt Q9Y2J8)”, for which the “probe-labelled cysteine peptide fold change” value amounted to 0.0551 (10 µM) and 0.0618 (50 µM).

Consider “PDPR_Q8NCN5_357_LVNCPETFTPDMR (UniProt Q8NCN5)”, for which the “probe-labelled cysteine peptide fold change” value is, setting by setting: (10 µM) -0.0721; (50 µM) 0.18.

For the target “NECAP2_Q9NVZ3_11_MEESGYESVLCVKPDVHVYR (UniProt Q9NVZ3)”, the “probe-labelled cysteine peptide fold change” value (10 µM) was -0.174 and the “probe-labelled cysteine peptide fold change” value (50 µM) is -0.048.

“PCNA_P12004_135_LMDLDVEQLGIPEQEYSCVVK (UniProt P12004)”: the “probe-labelled cysteine peptide fold change” value is, setting by setting: (10 µM) -0.113; (50 µM) 0.0916.

“PARK7_Q99497_46_DPVQCSR (UniProt Q99497)”: the “probe-labelled cysteine peptide fold change” value by setting is: (10 µM) 0.105; (50 µM) 0.0666.

Take “NUP155_O75694_373_LYFSTCPFR (UniProt O75694)”: the “probe-labelled cysteine peptide fold change” value (10 µM) amounted to 0.15 and the “probe-labelled cysteine peptide fold change” value (50 µM) stood at 0.262.

For “NCKIPSD_Q9NZQ3_138_QPNGVCR (UniProt Q9NZQ3)”, the “probe-labelled cysteine peptide fold change” value (10 µM) was -0.0933 and the “probe-labelled cysteine peptide fold change” value (50 µM) is -0.32.

Take “NUP98_P52948_1711_HIQQVDCSGNDLEQLHIK (UniProt P52948)”: the “probe-labelled cysteine peptide fold change” value is, setting by setting: (10 µM) 0.207; (50 µM) 0.108.

As for “PAK2_Q13177_352_ECLQALEFLHANQVIHR (UniProt Q13177)”, the “probe-labelled cysteine peptide fold change” value (10 µM) came out at 0.0134 and the “probe-labelled cysteine peptide fold change” value (50 µM) worked out at 0.223.

As for “PARP1_P09874_908_SANYCHTSQGDPIGLILLGEVALGNMYELK (UniProt P09874)”, the “probe-labelled cysteine peptide fold change” value was -0.146 (10 µM) and -0.761 (50 µM).

“OCIAD2_Q56VL3_106_VSYIGVCQSK (UniProt Q56VL3)”: the “probe-labelled cysteine peptide fold change” value was -0.0503 (10 µM) and 0.116 (50 µM).

Regarding “NEDD4_P46934-4_4_ATCAVEVFGLLEDEENSR (UniProt P46934)”, the “probe-labelled cysteine peptide fold change” value is -0.669 (10 µM) and -0.509 (50 µM).

As to “P3H1_Q32P28_123_CLGPPAAHSLSEEMELEFR (UniProt Q32P28)”, the “probe-labelled cysteine peptide fold change” value runs as follows: (10 µM) 0.411; (50 µM) 0.646.

For “NUP107_P57740_749_EHLCIR (UniProt P57740)”, the “probe-labelled cysteine peptide fold change” value was found to be 0.128 (10 µM) and 0.0884 (50 µM).

“PASK_Q96RG2_759+761_ELFFSDQTDQTSSNCSCATSELR (UniProt Q96RG2)”: the “probe-labelled cysteine peptide fold change” value is, setting by setting: (10 µM) 0.0516; (50 µM) 0.0688.

For the target “NDRG1_Q92597_289_MADCGGLPQISQPAK (UniProt Q92597)”, the “probe-labelled cysteine peptide fold change” value is, setting by setting: (10 µM) -0.006; (50 µM) -0.0335.

In the case of “NSUN5_Q96P11_308_YHEVHYILLDPSCSGSGMPSR (UniProt Q96P11)”, the “probe-labelled cysteine peptide fold change” value was -0.725 (10 µM) and -0.0597 (50 µM).

For “PABPC4_Q13310-3_488_VGSECPDR (UniProt Q13310)”, the “probe-labelled cysteine peptide fold change” value (10 µM) is -0.118 and the “probe-labelled cysteine peptide fold change” value (50 µM) was -0.166.

On to “NIT1_Q86X76_251+259_AIETQCYVVAAAQCGR (UniProt Q86X76)”, for which the “probe-labelled cysteine peptide fold change” value turned out to be 0.553 (10 µM) and 0.575 (50 µM).

Take “NUP188_Q5SRE5_161_VEYADCVDK (UniProt Q5SRE5)”: the “probe-labelled cysteine peptide fold change” value reads like this: (10 µM) 0.394; (50 µM) 0.321.

In the case of “NOP58_Q9Y2X3_106_LNLSCIHSPVVNELMR (UniProt Q9Y2X3)”, the “probe-labelled cysteine peptide fold change” value by setting is: (10 µM) 0.0103; (50 µM) 0.12.

Turning to “NOP2_P46087_393_ILDMCCAPGGK (UniProt P46087)”, the “probe-labelled cysteine peptide fold change” value is -0.0381 (10 µM) and -0.0998 (50 µM).

Turning to “NUP210_Q8TEM1_746_FVCAPPSR (UniProt Q8TEM1)”, the “probe-labelled cysteine peptide fold change” value amounted to 0.0568 (10 µM) and 0.329 (50 µM).

As for “NVL_O15381_431_FDREICLGIPDEASR (UniProt O15381)”, the “probe-labelled cysteine peptide fold change” value (10 µM) is -0.0502 and the “probe-labelled cysteine peptide fold change” value (50 µM) is 0.0728.

Consider “P4HB_P07237_397+400_NVFVEFYAPWCGHCK (UniProt P07237)”, for which the “probe-labelled cysteine peptide fold change” value was -0.122 (10 µM) and -0.34 (50 µM).

With “NSUN6_Q8TEA1_242_ILDLCAAPGGK (UniProt Q8TEA1)”, the “probe-labelled cysteine peptide fold change” value (10 µM) was 0.157 and the “probe-labelled cysteine peptide fold change” value (50 µM) is -0.0703.

Consider “NVL_O15381_460_LPQAFDFCHLAHLTPGFVGADLMALCR (UniProt O15381)”, for which the “probe-labelled cysteine peptide fold change” value (10 µM) is -0.219 and the “probe-labelled cysteine peptide fold change” value (50 µM) is -0.00784.

Consider “PAFAH1B2_P68402_206_ICKPLHELIMQLLEETPEEK (UniProt P68402)”, for which the “probe-labelled cysteine peptide fold change” value (10 µM) is -0.486 and the “probe-labelled cysteine peptide fold change” value (50 µM) is -0.692.

Regarding “OTX1_P32242_340_LNFNSPDCLDYK (UniProt P32242)”, the “probe-labelled cysteine peptide fold change” value by setting is: (10 µM) 0.161; (50 µM) -0.0204.

In the case of “NUS1_Q96E22_235_QKRPTDLDVDTLASLLSSNGCPDPDLVLK (UniProt Q96E22)”, the “probe-labelled cysteine peptide fold change” value is, setting by setting: (10 µM) -0.332; (50 µM) -0.641.

Take “PCBP1_Q15365_293_GYWASLDASTQTTHELTIPNNLIGCIIGR (UniProt Q15365)”: the “probe-labelled cysteine peptide fold change” value is -0.0964 (10 µM) and -0.174 (50 µM).

For the target “NCDN_Q9UBB6-2_5_ASDCEPALNQAEGR (UniProt Q9UBB6)”, the “probe-labelled cysteine peptide fold change” value runs as follows: (10 µM) 0.0744; (50 µM) -0.297.

As to “PARP4_Q9UKK3_1099_LLVYGFIPHCTQATLCALIQEK (UniProt Q9UKK3)”, the “probe-labelled cysteine peptide fold change” value reads like this: (10 µM) 0.224; (50 µM) -0.243.

“PARP14_Q460N5_1274_ECSQQAQQR (UniProt Q460N5)”: the “probe-labelled cysteine peptide fold change” value reads like this: (10 µM) 0.0962; (50 µM) -0.0412.

“NT5DC2_Q9H857_475_FSDLYMASLSCLLNYR (UniProt Q9H857)”: the “probe-labelled cysteine peptide fold change” value came to 0.0123 (10 µM) and 0.0662 (50 µM).

Turning to “NUP205_Q92621_1032_TCLHAILNILEK (UniProt Q92621)”, the “probe-labelled cysteine peptide fold change” value (10 µM) stood at 0.00038 and the “probe-labelled cysteine peptide fold change” value (50 µM) is -0.0819.

In the case of “PATZ1_Q9HBE1_297_EAGILPCGLCGK (UniProt Q9HBE1)”, the “probe-labelled cysteine peptide fold change” value (10 µM) is 0.00899 and the “probe-labelled cysteine peptide fold change” value (50 µM) was -0.0723.
